Here are results for 61 compounds from the antibiotic and cytotoxicity screens of Wong et al. (2023).

Each structure is given as a SMILES string. Screen size: about 39,000 compounds; about 3,300 (8.5%) were called active. For the sample, actives were picked, then their nearest neighbours and some compounds at random.

This assay has as its system HepG2. The assay is described as follows: cytotoxicity call (relative viability < 0.9). As to conditions: 10 µM.
On to `C[C@H](CO)N1C[C@H](C)[C@H](CN(C)C(=O)CN(C)C)Oc2cc(C#Cc3ccccc3)ccc2S1(=O)=O`, for which the cytotoxicity call is “inactive”.

For the compound `COc1ccc(cc1)NC(=O)N1CC[C@]2(CC1)CN([C@@H](CO)c1[nH]c3cc(ccc3c12)OC)C(=O)CN1CCOCC1`, the cytotoxicity call was “inactive”.

Consider `C[C@@H]1CN([C@@H](C)CO)C(=O)c2cc(NC(=O)CCCCCC(=O)Nc3ccccc3N)ccc2O[C@@H]1CN(C)CC1CCCCC1`, for which the cytotoxicity call was “inactive”.

Consider `C[C@@H]1CN([C@@H](C)CO)C(=O)c2cc(NS(=O)(=O)c3cn(C)cn3)ccc2O[C@@H](C)CCCCO[C@H]1CN(C)S(=O)(=O)c1cccs1`, for which the cytotoxicity call is “inactive”.

For `C[C@@H]1CN([C@H](C)CO)S(=O)(=O)c2ccc(-c3cncnc3)cc2O[C@@H]1CN(C)C(=O)c1cccc(F)c1`, the cytotoxicity call was “inactive”.

For the compound `C[C@@H]1CN([C@@H](C)CO)C(=O)Cc2cc(NC(=O)Nc3ccc4c(c3)OCO4)ccc2O[C@H]1CN(C)S(C)(=O)=O`, the cytotoxicity call is “inactive”.

As to `Cc1ccc(S(=O)(=O)N(C)C[C@H]2Oc3c(NC(=O)NC(C)C)cccc3C(=O)N([C@@H](C)CO)C[C@@H]2C)cc1`, the cytotoxicity call is “inactive”.

Consider `O=C(C[C@@H]1C[C@H]2c3cc(NS(=O)(=O)c4ccc(F)cc4)ccc3O[C@H]2[C@@H](CO)O1)NCc1ccc(Oc2ccccc2)cc1`, for which the cytotoxicity call is “active”.

With `COc1ccc(CN(C)C[C@H]2Oc3ccc(NC(=O)CCCN(C)C)cc3C(=O)N([C@H](C)CO)C[C@H]2C)cc1`, the cytotoxicity call is “inactive”.

For the compound `Cc1ccc(S(=O)(=O)N(C)C[C@@H]2Oc3ccc(NC(=O)Nc4ccc(C(F)(F)F)cc4)cc3CC(=O)N([C@H](C)CO)C[C@@H]2C)cc1`, the cytotoxicity call is “active”.

On to `C[C@H](CO)N1C[C@H](C)[C@@H](CN(C)C(=O)Nc2ccc(C(F)(F)F)cc2)Oc2c(NC(=O)NC3CCCCC3)cccc2C1=O`, for which the cytotoxicity call is “inactive”.

Regarding `C[C@@H]1CN([C@H](C)CO)C(=O)Cc2cc(NC(=O)Nc3ccc(C(F)(F)F)cc3)ccc2O[C@H]1CN(C)C(=O)Nc1ccccc1`, the cytotoxicity call is “inactive”.

As to `Cc1ccc(S(=O)(=O)N(C)C[C@@H]2OCCCC[C@H](C)Oc3ccc(NS(=O)(=O)c4ccc(F)cc4)cc3C(=O)N([C@@H](C)CO)C[C@H]2C)cc1`, the cytotoxicity call is “active”.

For `C[C@@H]1CCCCO[C@H](CN(C)C(=O)Nc2cccc3ccccc23)[C@H](C)CN([C@@H](C)CO)C(=O)c2cc(NC(=O)C3CCCCC3)ccc2O1`, the cytotoxicity call is “inactive”.

For the compound `C[C@@H]1CCCCO[C@@H](CN(C)C(=O)Nc2ccccc2)[C@@H](C)CN([C@H](C)CO)C(=O)c2cc(NC(=O)Nc3cccc4ccccc34)ccc2O1`, the cytotoxicity call was “inactive”.

Consider `C[C@@H]1CCCCO[C@@H](CN(C)C(=O)Nc2ccc3c(c2)OCO3)[C@@H](C)CN([C@@H](C)CO)C(=O)c2cc(NC(=O)NC3CCCCC3)ccc2O1`, for which the cytotoxicity call was “inactive”.

`CC(=O)O[C@H]1CC[C@]2(C)[C@H]3CC[C@]4(C)C(=CC(=O)O[C@H]4c4ccoc4)[C@]3(C)[C@H](OC(C)=O)C[C@H]2C1(C)C`: the cytotoxicity call is “inactive”.

As for `C[C@H](NC(=O)C[C@@H]1C[C@H]2c3cc(NC(=O)Nc4ccc(C(F)(F)F)cc4)ccc3O[C@H]2[C@@H](CO)O1)c1ccccc1`, the cytotoxicity call is “inactive”.

As for `O=C(CCN1CCNCC1)N1CCCCC1`, the cytotoxicity call was “inactive”.

Consider `C[C@H]1CCCCO[C@@H](CN(C)Cc2ccc(C(F)(F)F)cc2)[C@@H](C)CN([C@@H](C)CO)C(=O)c2cc(NC(=O)Cc3ccccc3)ccc2O1`, for which the cytotoxicity call is “inactive”.

In the case of `Cc1ccc(S(=O)(=O)N(C)C[C@@H]2Oc3ccc(NC(=O)C4CC4)cc3C(=O)N([C@@H](C)CO)C[C@@H]2C)cc1`, the cytotoxicity call was “inactive”.

On to `Cc1noc(C)c1NC(=O)Nc1ccc2c(c1)C(=O)N([C@@H](C)CO)C[C@@H](C)[C@@H](CN(C)C(=O)Nc1ccc(F)cc1)OCCCC[C@@H](C)O2`, for which the cytotoxicity call is “inactive”.

With `Cc1noc(C)c1NC(=O)Nc1ccc2c(c1)C(=O)N([C@@H](C)CO)C[C@@H](C)[C@H](CN(C)CC1CC1)OCCCC[C@H](C)O2`, the cytotoxicity call is “inactive”.

In the case of `CC(=O)N(C)C[C@@H]1Oc2cc(C#CCN(C)C)ccc2S(=O)(=O)N([C@@H](C)CO)C[C@H]1C`, the cytotoxicity call is “inactive”.

With `COC(=O)[C@]12CCC(C)(C)C[C@H]1[C@H]1C(=O)C=C3[C@@]4(C)C=C(C#N)C(=O)C(C)(C)[C@@H]4CC[C@@]3(C)[C@]1(C)CC2`, the cytotoxicity call is “active”.

In the case of `O=C(C[C@@H]1CC=CCC[C@@H](Cc2ccc(F)cc2)C(=O)OC[C@H](Cc2c[nH]c3ccccc23)NC1=O)N[C@H](CO)Cc1ccccc1`, the cytotoxicity call is “active”.

For the compound `CNC[C@@H]1OCCCC[C@H](C)Oc2ccc(NC(=O)Nc3ccc(C(F)(F)F)cc3)cc2C(=O)N([C@@H](C)CO)C[C@@H]1C`, the cytotoxicity call was “inactive”.

Consider `COc1ccc(NC(=O)Nc2ccc3c(c2)CC(=O)N([C@H](C)CO)C[C@H](C)[C@H](CN(C)Cc2ccc(-c4ccccc4)cc2)O3)cc1`, for which the cytotoxicity call is “active”.

With `CC(C)=CCC/C(C)=C/CO`, the cytotoxicity call is “inactive”.

Regarding `C[C@H](CO)N1C[C@H](C)[C@H](CN(C)C(=O)Nc2cccc3ccccc23)OCCCC[C@H](C)Oc2ccc(NS(=O)(=O)c3ccc(Cl)cc3)cc2C1=O`, the cytotoxicity call was “inactive”.

`CN1CCN(C(=O)C[C@@H]2CC[C@@H]3[C@H](COC[C@H](O)CN3C(=O)Nc3cc(Cl)cc(Cl)c3)O2)CC1`: the cytotoxicity call was “inactive”.

As for `CC(C)(C)NCC(O)COc1nsnc1N1CCOCC1.O=C(O)C=CC(=O)O` (stereo unspecified), the cytotoxicity call was “inactive”.

Consider `C[C@H]1CN([C@@H](C)CO)C(=O)c2cccc(NS(=O)(=O)c3ccc(Cl)cc3)c2O[C@@H]1CN(C)C(=O)Nc1ccc(C(F)(F)F)cc1`, for which the cytotoxicity call was “inactive”.

Turning to `COc1ccc(S(=O)(=O)N(C)C[C@H]2OCCCC[C@@H](C)Oc3ccc(NC(=O)C4CCCCC4)cc3C(=O)N([C@@H](C)CO)C[C@H]2C)cc1`, the cytotoxicity call is “inactive”.

Turning to `COCCC(=O)N1C[C@H]2CN(c3cnn(C)c3)C(=O)[C@@H]2C1`, the cytotoxicity call was “inactive”.

As to `O=C1N[C@@H]2[C@@H]1[C@H]1C=C[C@H]2C1`, the cytotoxicity call was “inactive”.

Regarding `COc1ccccc1CNC(=O)C[C@H]1C[C@H]2c3cc(NS(=O)(=O)c4ccc(F)cc4)ccc3O[C@H]2[C@@H](CO)O1`, the cytotoxicity call is “inactive”.

For the compound `C[C@H]1CN([C@@H](C)CO)C(=O)Cc2cc(NC(=O)Nc3ccc(C(F)(F)F)cc3)ccc2O[C@@H]1CN(C)Cc1ccc(C(=O)Nc2ccccc2N)cc1`, the cytotoxicity call is “inactive”.

In the case of `COc1ccc(S(=O)(=O)Nc2ccc3c(c2)C(=O)N([C@@H](C)CO)C[C@@H](C)[C@H](CN(C)Cc2ccc(C(F)(F)F)cc2)OCCCC[C@@H](C)O3)cc1`, the cytotoxicity call was “active”.

As to `COc1ccccc1C(=O)Nc1ccc2c(c1)C(=O)N(C)[C@@H]1CC[C@@H](CC(=O)NCc3ccc(Cl)c(Cl)c3)O[C@H]1CO2`, the cytotoxicity call was “inactive”.

On to `COC(=O)C[C@@H]1CC[C@@H]2[C@H](COC[C@H](O)CN2S(=O)(=O)c2ccccc2C)O1`, for which the cytotoxicity call is “inactive”.

Regarding `COc1ccc(S(=O)(=O)Nc2ccc3c(c2)CC(=O)N([C@@H](C)CO)C[C@H](C)[C@@H](CN(C)Cc2ccncc2)O3)cc1`, the cytotoxicity call was “inactive”.

With `C[C@@H]1CN([C@@H](C)CO)C(=O)c2cc(NS(=O)(=O)c3cn(C)cn3)ccc2O[C@@H](C)CCCCO[C@H]1CN(C)C(=O)Nc1cccc2ccccc12`, the cytotoxicity call was “inactive”.

`CO[C@@]12[C@@H]3N[C@@H]3CN1C1=C(C(=O)C(N)=C(C)C1=O)[C@@H]2COC(N)=O`: the cytotoxicity call is “active”.

Consider `O=C(C[C@@H]1C[C@@H]2c3cc(NC(=O)c4ccc5c(c4)OCO5)ccc3O[C@@H]2[C@H](CO)O1)NCCc1ccccc1`, for which the cytotoxicity call is “active”.

As for `COc1ccc(NC(=O)Nc2ccc3c(c2)C(=O)N([C@H](C)CO)C[C@H](C)[C@H](CN(C)Cc2ccccc2)OCCCC[C@@H](C)O3)cc1`, the cytotoxicity call was “inactive”.

For the compound `COc1cc(OC)c(NC(=O)Cn2c(=O)n(-c3ccc(CC(=O)NC[C@H]4CCCO4)cc3)c(=O)c3ccccc32)cc1Cl`, the cytotoxicity call was “inactive”.

In the case of `O=c1[nH]c(=O)c2ccccc2[nH]1`, the cytotoxicity call is “inactive”.

For `Cc1noc(C)c1S(=O)(=O)Nc1ccc2c(c1)C(=O)N([C@H](C)CO)C[C@H](C)[C@@H](CN(C)Cc1ccccc1)OCCCC[C@@H](C)O2`, the cytotoxicity call is “inactive”.

On to `C[C@H](CO)N1C[C@H](C)[C@@H](CN(C)C(=O)Nc2cccc3ccccc23)Oc2ccc(NC(=O)Cc3ccccc3)cc2CC1=O`, for which the cytotoxicity call is “inactive”.

Turning to `C[C@@H]1CN([C@H](C)CO)C(=O)c2cc(NC(=O)CCC(F)(F)F)ccc2O[C@H]1CN(C)Cc1ccc(C(=O)Nc2ccccc2N)cc1`, the cytotoxicity call is “inactive”.

For `C[C@@H]1CCCCO[C@@H](CN(C)S(=O)(=O)c2cccs2)[C@@H](C)CN([C@@H](C)CO)C(=O)c2cc(NS(=O)(=O)c3ccc(Cl)cc3)ccc2O1`, the cytotoxicity call was “active”.

Turning to `CC1CCC2(C(=O)O)CCC3(C)C(=CCC4C5(C)CCC(O)C(C)(C)C5CCC43C)C2C1C` (stereo unspecified), the cytotoxicity call is “active”.

Consider `CC1OC1P(=O)([O-])[O-].[Ca+2]` (stereo unspecified), for which the cytotoxicity call is “inactive”.

Take `C[C@@H]1CCCCO[C@H](CN(C)Cc2ccc(C(F)(F)F)cc2)[C@@H](C)CN([C@H](C)CO)C(=O)c2cc(NC(=O)CCC(F)(F)F)ccc2O1`: the cytotoxicity call is “inactive”.

`CC(C)Oc1oc(C(=O)NC2CCCCC2)c(-c2ccc(Cl)cc2)c1S(=O)(=O)c1ccc(Cl)cc1`: the cytotoxicity call is “inactive”.

As to `C[C@H](CO)N1C[C@H](C)[C@H](CN(C)Cc2ccc(C(=O)Nc3ccccc3N)cc2)OCc2cnnn2CCCC1=O`, the cytotoxicity call is “inactive”.

Consider `CS(=O)(=O)N1CCCn2c(nnc2Cn2cccn2)C1`, for which the cytotoxicity call was “inactive”.

Take `C[C@@H]1CN([C@H](C)CO)C(=O)c2cccc(NC(=O)c3cnccn3)c2O[C@H]1CN(C)C(=O)Nc1ccc2c(c1)OCO2`: the cytotoxicity call is “inactive”.

As to `CO[C@H]1CN(C)C(=O)c2cc(NC(=O)C3CC3)ccc2OC[C@H](C)N(C(=O)CN2CCOCC2)C[C@@H]1C`, the cytotoxicity call was “inactive”.

With `C[C@H]1CN([C@@H](C)CO)C(=O)Cc2cc(NC(=O)Nc3ccc(F)cc3)ccc2O[C@H]1CN(C)S(=O)(=O)c1ccc(Oc2ccccc2)cc1`, the cytotoxicity call was “active”.
